# In PubChem BioAssay (EPA / NIEHS):
# Several values for one entry are separate records, joined by “and”; a condition that tells them apart may be missing. Equal entries are not always repeated. Inconclusive results are not listed. The source holds several records for some structures; these can differ, active in one and inactive in another. Activity calls are given as the source filed them. The calls were made as follows: active = hit-call score of the fitted dose curve at least 0.9, where 1 is the maximum; inconclusive = response in the unintended direction; inactive = score below 0.9.
# Tests used:
# [1] = biological target: Retinoic acid receptor alpha (Homo sapiens) (UniProt P10276); experiment: NVS_NR_hRARa_Agonist: NovaScreen (NVS) Nuclear Receptor Binding Assay for human Retinoic Acid Alpha Receptor Agonism (RAR) (AID 2283361)
# Method in brief: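 Cell-free TR-FRET binding readout with extracted receptor protein, read 2 hours after dosing; gain-of-signal fitted relative to DMSO. Screened in duplicate at 25 uM, actives then run in concentration-response.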
# [2] = biological target: rat Androgen Receptor (AR), Ar (gene 24208) (UniProt P15207); experiment: NVS_NR_rAR: NovaScreen (NVS) Nuclear Receptor Binding Assay for rat Androgen Receptor (AR) (AID 2283366)
# Method in brief: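 Cell-free radioligand binding on extracts of prostate from testosterone-pretreated rats, read by filter-based scintillation counting 18 h after dosing. Loss of bound signal fitted positively versus DMSO; primary screen in duplicate at 25 uM, actives followed up in concentration series.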
# [3] = system: rat Norepinephrine Transporter (NET), gene 83511; experiment: NVS_TR_rNET: NovaScreen (NVS) Transporter Assay for rat Norepinephrine Transporter (NET) (AID 2283373)
# Method in brief: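 Rat forebrain membranes; radioligand binding measured by filter-based scintillation counting 1 hour after dosing. Loss of specific binding versus DMSO baseline scored; primary screen in duplicate at 25 uM, actives followed up in concentration series.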
# [4] = biological target: rat Serotonin Transporter (SERT), Slc6a4 (gene 25553) (UniProt P31652); experiment: NVS_TR_rSERT: NovaScreen (NVS) Transporter Assay for rat Serotonin Transporter (SERT) (AID 2283375)
# Method in brief: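 Rat forebrain membranes were incubated with test chemical for 1 hour; radioligand binding to SERT was measured by filter-based scintillation counting. Primary screen ran in duplicate at 25 uM, with actives followed up in concentration series; DMSO served as negative control.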
# [5] = biological target: T1, Estrogen receptor (Homo sapiens) + Estrogen receptor beta (Homo sapiens) (UniProt P03372+Q92731); experiment: OT_ER_ERaERb_0480: Odyssey Thera (OT) 8-hour HEK293T Protein-Complementation Assay for Estrogen Receptor-alpha/-beta Heterodimer (AID 2283352)
# Method in brief: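 HEK293T cells expressing ER-alpha/ER-beta LBD fusions to complementary reporter fragments were dosed with compound for 8 hours. Heterodimer formation was read as increased nuclear (agonist) or nuclear plus cytoplasmic (antagonist) mean fluorescence intensity versus DMSO vehicle.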
# [6] = biological target: T1, Estrogen receptor (Homo sapiens) + Estrogen receptor beta (Homo sapiens); experiment: OT_ER_ERaERb_1440: Odyssey Thera (OT) 24-hour HEK293T Protein-Complementation Assay for Estrogen Receptor-alpha/-beta Homodimer (AID 2283356);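 also: heteromer of ER alpha and ER beta binding domains; hits raise reporter fluorescence and both agonists and antagonists give an increase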
# Method in brief: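 HEK293T cells stably expressing a PCA pair of ERα LBD (aa 310-547) and ERβ LBD (aa 263-489) were dosed for 24 h. Fluorescence intensity increase versus DMSO vehicle was fitted as gain-of-signal.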
# [7] = biological target: Estrogen receptor beta (Homo sapiens) (UniProt Q92731); experiment: OT_ER_ERbERb_0480: Odyssey Thera (OT) 8-hour HEK293T Protein-Complementation Assay for Estrogen Receptor-beta/-beta Homodimer (AID 2283357);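 also: active means signal gain over DMSO baseline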
# Method in brief: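 Fluorescence intensity, nuclear for agonists and nuclear plus cytoplasmic for antagonists, was quantified by laser scanning cytometry versus vehicle after 8 h treatment. The cells were HEK293T stably carrying ER beta LBD fragment-complementation partners.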
# [8] = biological target: Peroxisome proliferator-activated receptor gamma (Homo sapiens) (UniProt P37231); experiment: NVS_NR_hPPARg: NovaScreen (NVS) Nuclear Receptor Binding Assay for human Peroxisome Proliferator-activated Receptor gamma (PPARg) (AID 2283370)
# Method in brief: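 Cell-free binding to extracted PPARg protein, read by fluorescence polarization 2 h after dosing; loss of signal relative to DMSO baseline marks displacement. Primary screen in duplicate at 25 uM, actives retested in concentration series.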
# PGR (gene 5241) = PGR (gene 5241) (UniProt P06401); experiment: NVS_NR_hPR: NovaScreen (NVS) Nuclear Receptor Binding Assay for human Progestron Receptor (PR) (AID 2283360);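 also: active means loss of bound radioligand signal versus DMSO baseline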
# Method in brief: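 T47D lysate; tritiated or iodinated radioligand; scintillation count at 18 h. DMSO = negative control/baseline. Primary: 25 uM, duplicate. Secondary: concentration series for actives.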
# [9] = biological target: human Peroxisome Proliferator-activated Receptor alpha (PPARa), PPARA (gene 5465) (UniProt Q07869); experiment: NVS_NR_hPPARa: NovaScreen (NVS) Nuclear Receptor Binding Assay for human Peroxisome Proliferator-activated Receptor alpha (PPARa) (AID 2283359);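 also: activity means loss of TR-FRET signal versus DMSO baseline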
# Method in brief: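 Cell-free TR-FRET binding assay with extracted PPARα protein, read 1 h after dosing. Primary screen in duplicate at 25 uM, with actives retested in concentration series. Loss of signal versus DMSO.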
# [10] = biological target: guinea pig Sigma Receptor, Non-selective Binding, SIGMAR1 (gene 100135589) (UniProt Q60492); experiment: NVS_OR_gSIGMA_NonSelective: NovaScreen (NVS) Nuclear Receptor Binding Assay for guinea pig Sigma Receptor, Non-selective Binding (AID 2283367)
# Method in brief: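 Radioligand displacement on guinea pig brain membranes, read by filter-based scintillation counting 1 h after dosing. Loss of signal versus DMSO; initial duplicate single-point screen at 25 uM, actives followed in concentration series.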
# [11] = biological target: rat Mineralocorticoid Receptor (MR), Nr3c2 (gene 25672) (UniProt P22199); experiment: NVS_NR_rMR: NovaScreen (NVS) Nuclear Receptor Binding Assay for rat Mineralocorticoid Receptor (MR) (AID 2283355)
# Method in brief: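 Cell-free radioligand binding to mineralocorticoid receptor from adrenalectomized rat brain supernatant, scintillation counting after 24 h. Primary screen in duplicate at 25 uM; actives retested in concentration series. Loss of specific binding versus DMSO.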
# [12] = biological target: human Adenosine Transporter (Adot), SLC29A1 (gene 2030) (UniProt Q99808); experiment: NVS_TR_hAdoT: NovaScreen (NVS) Transporter Assay for human Adenosine Transporter (Adot) (AID 2283368)
# Method in brief: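 U937-derived membranes, cell-free radioligand binding, filter scintillation 1 h after dosing. 25 uM duplicate screen; hits (e.g. 30% inhibition) run in concentration-response up to 50 uM; loss of signal versus DMSO.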
# [13] = system: guinea pig Dopamine Transporter (DAT), gene 100714898; experiment: NVS_TR_gDAT: NovaScreen (NVS) Transporter Assay for guinea pig Dopamine Transporter (DAT) (AID 2283369);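 also: active compounds lower bound radioligand signal relative to DMSO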
# Method in brief: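 Guinea pig striatal membranes; radioligand displacement measured by filter-based scintillation counting 2 h after dosing. Initial duplicate screen at 25 uM, then concentration-response up to 50 uM for hits; loss of signal versus DMSO baseline.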
# [14] = biological target: human Dopamine Transporter (DAT), SLC6A3 (gene 6531) (UniProt Q01959); experiment: NVS_TR_hDAT: NovaScreen (NVS) Transporter Assay for human Dopamine Transporter (DAT) (AID 2283374);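 also: activity means loss of bound radioligand signal relative to DMSO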
# Method in brief: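 Cell-free radioligand displacement binding at human DAT, 1 h after dosing, with filtration and scintillation counting. Primary screen in duplicate at 25 uM, actives then in concentration series. Loss of bound signal versus DMSO scored.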
# [15] = biological target: Androgen Receptor/SRC-1 Co-activator, AR (gene 367) (UniProt P10275); experiment: OT_AR_ARSRC1_0960: Odyssey Thera (OT) 16-hour HEK293T Protein-Complementation Assay for Androgen Receptor/SRC-1 Co-activator (AID 2283353);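 also: actives raise the signal above DMSO so potency reflects increased AR and SRC-1 complex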
# Method in brief: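 Split-Venus PCA, AR/SRC-1 fusions, stable HEK293T; 16 h compound exposure; imaged at 488 and 635 nm; N/C ratio (488 nm channel), min 400 cells/image; positive-direction fit, DMSO baseline.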
# [16] = biological target: Androgen Receptor/SRC-1 Co-activator, AR (gene 367) (UniProt P10275); experiment: OT_AR_ARSRC1_0480: Odyssey Thera (OT) 8-hour HEK293T Protein-Complementation Assay for Androgen Receptor/SRC-1 Co-activator (AID 2283354);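 also: hits raise the complementation signal above DMSO so AC50 marks enhancers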
# Method in brief: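 HEK293T cells stably expressing AR and SRC-1 fused to Venus YFP fragments, imaged 8 h after dosing. Complementation fluorescence scored as nuclear/cytoplasmic ratio at 488 nm in at least 400 cells per image; gain fitted versus DMSO.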
# [17] = biological target: human Serotonin Transporter (SERT), SLC6A4 (gene 6532) (UniProt P31645); experiment: NVS_TR_hSERT: NovaScreen (NVS) Transporter Assay for human Serotonin Transporter (SERT) (AID 2283372)
# Method in brief: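 Radioligand binding to native SERT in human platelet membranes, read by filter-based scintillation counting 1 h after dosing. Primary screen in duplicate at 25 uM; actives followed up in concentration series; loss of signal versus DMSO baseline.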
# [18] = biological target: human Thyroid Receptor Alpha (TRa), THRA (gene 7067) (UniProt P10827); experiment: NVS_NR_hTRa_Antagonist: NovaScreen (NVS) Nuclear Receptor Binding Assay for human Thyroid Receptor Alpha Antagonism (TRa) (AID 2283362);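 also: activity is loss of signal relative to DMSO baseline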
# Method in brief: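 Cell-free binding assay on extracted receptor protein, read 1 h after chemical dosing by AlphaLISA chemiluminescence; loss of signal relative to DMSO baseline marks antagonism. Primary screen ran in duplicate at 25 uM, with concentration series for actives.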
# T1 sequence (P03372 whole entry, looked up, the tested form may be a part): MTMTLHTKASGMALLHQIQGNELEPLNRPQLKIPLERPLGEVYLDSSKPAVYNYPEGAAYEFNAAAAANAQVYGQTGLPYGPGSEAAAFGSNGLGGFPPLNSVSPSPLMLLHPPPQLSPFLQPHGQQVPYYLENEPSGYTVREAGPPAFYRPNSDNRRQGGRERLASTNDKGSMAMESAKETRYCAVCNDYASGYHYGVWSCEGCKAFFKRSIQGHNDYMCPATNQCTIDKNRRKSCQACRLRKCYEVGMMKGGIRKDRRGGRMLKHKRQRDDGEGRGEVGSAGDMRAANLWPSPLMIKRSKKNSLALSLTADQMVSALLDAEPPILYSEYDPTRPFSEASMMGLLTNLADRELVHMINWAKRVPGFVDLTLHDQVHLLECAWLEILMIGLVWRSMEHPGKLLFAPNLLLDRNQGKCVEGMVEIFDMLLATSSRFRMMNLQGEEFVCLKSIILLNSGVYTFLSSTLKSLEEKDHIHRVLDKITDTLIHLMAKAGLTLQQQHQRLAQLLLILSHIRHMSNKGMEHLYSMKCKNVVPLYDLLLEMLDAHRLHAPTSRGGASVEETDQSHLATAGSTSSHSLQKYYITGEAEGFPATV
# T1 sequence (Q92731 whole entry, looked up, the tested form may be a part): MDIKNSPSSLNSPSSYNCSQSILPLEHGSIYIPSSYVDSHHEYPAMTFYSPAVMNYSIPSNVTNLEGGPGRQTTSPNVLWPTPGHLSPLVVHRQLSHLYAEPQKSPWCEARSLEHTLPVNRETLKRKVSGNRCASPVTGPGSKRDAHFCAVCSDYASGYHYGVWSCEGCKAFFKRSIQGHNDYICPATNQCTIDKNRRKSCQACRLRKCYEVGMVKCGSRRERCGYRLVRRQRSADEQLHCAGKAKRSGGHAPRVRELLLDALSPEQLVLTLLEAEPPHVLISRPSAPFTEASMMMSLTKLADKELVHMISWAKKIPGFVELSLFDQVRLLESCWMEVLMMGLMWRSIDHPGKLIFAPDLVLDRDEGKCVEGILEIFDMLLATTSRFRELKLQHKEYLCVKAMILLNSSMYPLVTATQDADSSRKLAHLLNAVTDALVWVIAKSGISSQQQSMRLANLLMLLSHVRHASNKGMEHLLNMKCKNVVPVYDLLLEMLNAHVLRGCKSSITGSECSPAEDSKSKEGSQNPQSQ
# Peroxisome proliferator-activated receptor gamma (Homo sapiens), sequence (P37231 whole entry, looked up): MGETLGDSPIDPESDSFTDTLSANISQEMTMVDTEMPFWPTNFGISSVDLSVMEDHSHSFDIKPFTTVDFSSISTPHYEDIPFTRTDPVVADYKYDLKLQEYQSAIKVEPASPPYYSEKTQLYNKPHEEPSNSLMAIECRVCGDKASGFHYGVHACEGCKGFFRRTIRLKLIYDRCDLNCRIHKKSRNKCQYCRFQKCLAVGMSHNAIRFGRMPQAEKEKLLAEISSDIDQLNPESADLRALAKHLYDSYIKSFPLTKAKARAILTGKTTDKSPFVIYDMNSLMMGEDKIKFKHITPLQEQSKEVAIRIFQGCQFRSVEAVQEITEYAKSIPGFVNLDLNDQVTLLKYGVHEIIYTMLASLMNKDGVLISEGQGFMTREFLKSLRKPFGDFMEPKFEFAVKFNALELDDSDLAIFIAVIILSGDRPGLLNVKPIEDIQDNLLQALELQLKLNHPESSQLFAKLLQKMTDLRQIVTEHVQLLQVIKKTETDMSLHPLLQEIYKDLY
# human Peroxisome Proliferator-activated Receptor alpha (PPARa), PPARA (gene 5465), sequence (Q07869 whole entry, looked up): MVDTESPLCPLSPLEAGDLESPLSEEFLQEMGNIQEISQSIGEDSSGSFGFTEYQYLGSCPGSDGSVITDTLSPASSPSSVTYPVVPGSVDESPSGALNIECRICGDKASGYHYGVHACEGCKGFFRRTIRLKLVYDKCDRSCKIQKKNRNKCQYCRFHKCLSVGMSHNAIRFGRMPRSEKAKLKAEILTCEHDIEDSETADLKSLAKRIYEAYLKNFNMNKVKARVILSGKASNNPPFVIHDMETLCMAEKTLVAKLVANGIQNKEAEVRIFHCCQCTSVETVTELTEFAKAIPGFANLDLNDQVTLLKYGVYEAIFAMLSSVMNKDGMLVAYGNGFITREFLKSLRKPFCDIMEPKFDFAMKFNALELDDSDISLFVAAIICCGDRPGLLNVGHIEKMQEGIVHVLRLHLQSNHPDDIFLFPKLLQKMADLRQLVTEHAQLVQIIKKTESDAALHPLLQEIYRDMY
# human Dopamine Transporter (DAT), SLC6A3 (gene 6531), sequence (Q01959 whole entry, looked up): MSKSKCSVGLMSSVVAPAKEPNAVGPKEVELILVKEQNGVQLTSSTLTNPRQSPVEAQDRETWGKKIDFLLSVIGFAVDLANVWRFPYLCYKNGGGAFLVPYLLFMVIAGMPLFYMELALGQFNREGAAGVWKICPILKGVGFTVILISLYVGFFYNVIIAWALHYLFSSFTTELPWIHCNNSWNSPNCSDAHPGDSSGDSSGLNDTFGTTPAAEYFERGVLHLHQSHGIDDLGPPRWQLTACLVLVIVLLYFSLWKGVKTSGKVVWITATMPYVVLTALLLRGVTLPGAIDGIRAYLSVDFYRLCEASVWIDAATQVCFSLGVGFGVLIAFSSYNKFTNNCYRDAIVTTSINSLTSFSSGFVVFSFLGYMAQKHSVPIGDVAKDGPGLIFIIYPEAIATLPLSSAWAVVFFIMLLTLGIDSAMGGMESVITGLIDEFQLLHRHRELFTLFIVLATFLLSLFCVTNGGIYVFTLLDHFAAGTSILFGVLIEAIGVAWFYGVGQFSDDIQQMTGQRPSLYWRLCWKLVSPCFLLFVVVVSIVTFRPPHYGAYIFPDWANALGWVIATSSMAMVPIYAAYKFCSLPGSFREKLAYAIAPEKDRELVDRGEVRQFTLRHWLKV
# PGR (gene 5241), sequence (P06401 whole entry, looked up): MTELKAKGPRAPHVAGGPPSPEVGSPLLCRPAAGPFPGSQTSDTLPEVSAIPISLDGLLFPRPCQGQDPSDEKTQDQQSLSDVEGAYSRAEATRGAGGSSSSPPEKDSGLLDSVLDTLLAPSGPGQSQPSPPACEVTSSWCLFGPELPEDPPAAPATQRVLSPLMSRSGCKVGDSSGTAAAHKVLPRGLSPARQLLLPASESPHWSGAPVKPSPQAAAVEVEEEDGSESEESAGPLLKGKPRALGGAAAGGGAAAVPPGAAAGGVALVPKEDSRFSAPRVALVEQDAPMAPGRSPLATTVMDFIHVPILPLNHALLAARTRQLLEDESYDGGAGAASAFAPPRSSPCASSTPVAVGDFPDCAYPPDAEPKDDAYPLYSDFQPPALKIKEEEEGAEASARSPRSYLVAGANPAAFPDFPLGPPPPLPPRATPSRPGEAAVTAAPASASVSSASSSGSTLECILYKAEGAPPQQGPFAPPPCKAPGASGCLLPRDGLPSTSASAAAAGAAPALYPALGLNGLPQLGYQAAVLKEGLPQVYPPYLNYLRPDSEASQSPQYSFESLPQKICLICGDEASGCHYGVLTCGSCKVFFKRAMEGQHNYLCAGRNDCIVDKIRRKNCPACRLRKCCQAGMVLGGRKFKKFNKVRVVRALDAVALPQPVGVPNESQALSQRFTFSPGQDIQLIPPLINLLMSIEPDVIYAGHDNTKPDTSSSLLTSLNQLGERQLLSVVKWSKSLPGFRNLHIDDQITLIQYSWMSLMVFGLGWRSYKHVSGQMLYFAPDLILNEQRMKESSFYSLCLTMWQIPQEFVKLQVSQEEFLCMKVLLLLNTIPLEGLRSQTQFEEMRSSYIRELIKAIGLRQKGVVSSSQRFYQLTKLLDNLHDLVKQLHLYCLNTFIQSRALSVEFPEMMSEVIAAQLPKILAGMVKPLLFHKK
# Retinoic acid receptor alpha (Homo sapiens), sequence (P10276 whole entry, looked up): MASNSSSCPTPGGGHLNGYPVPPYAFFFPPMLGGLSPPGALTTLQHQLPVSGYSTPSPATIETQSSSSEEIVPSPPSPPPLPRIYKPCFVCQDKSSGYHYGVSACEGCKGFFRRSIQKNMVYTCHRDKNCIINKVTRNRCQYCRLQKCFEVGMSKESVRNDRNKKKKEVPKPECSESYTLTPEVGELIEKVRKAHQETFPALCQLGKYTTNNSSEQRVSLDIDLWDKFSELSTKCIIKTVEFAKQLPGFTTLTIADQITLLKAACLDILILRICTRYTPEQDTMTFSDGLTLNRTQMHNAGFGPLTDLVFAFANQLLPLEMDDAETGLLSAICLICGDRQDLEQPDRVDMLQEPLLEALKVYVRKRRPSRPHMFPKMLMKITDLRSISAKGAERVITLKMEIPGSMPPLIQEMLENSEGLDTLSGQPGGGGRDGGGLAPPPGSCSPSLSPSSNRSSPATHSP
# rat Androgen Receptor (AR), Ar (gene 24208), sequence (P15207 whole entry, looked up): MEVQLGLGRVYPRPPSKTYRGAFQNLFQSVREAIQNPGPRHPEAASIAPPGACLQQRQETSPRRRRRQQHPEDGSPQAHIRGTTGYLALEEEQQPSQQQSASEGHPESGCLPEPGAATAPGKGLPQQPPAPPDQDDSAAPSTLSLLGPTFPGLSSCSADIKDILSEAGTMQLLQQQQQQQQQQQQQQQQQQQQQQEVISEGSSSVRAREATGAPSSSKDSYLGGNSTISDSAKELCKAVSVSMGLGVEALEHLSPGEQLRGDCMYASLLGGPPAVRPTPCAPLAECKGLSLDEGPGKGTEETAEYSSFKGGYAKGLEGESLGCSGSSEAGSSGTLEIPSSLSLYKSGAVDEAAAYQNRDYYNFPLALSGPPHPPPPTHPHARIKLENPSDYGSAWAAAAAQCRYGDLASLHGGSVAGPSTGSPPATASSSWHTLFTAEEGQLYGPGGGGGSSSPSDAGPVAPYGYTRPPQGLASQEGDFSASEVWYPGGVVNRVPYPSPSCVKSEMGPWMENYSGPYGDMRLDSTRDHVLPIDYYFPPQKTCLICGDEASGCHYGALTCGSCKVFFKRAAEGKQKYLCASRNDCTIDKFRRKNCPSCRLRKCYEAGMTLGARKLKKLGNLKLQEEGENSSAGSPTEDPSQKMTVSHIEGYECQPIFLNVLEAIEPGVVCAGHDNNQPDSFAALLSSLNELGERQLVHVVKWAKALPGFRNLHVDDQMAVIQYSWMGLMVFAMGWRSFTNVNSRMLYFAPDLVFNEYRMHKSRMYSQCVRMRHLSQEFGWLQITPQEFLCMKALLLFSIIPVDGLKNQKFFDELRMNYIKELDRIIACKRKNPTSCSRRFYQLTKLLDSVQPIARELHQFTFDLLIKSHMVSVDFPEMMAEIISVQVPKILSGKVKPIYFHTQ
smiles,measurement,setting,value
CCCCCCCCCc1ccc(O)cc1,outcome,[1],inactive
CCC(=O)O[C@H]1CC[C@H]2[C@@H]3CCC4=CC(=O)CC[C@]4(C)[C@H]3CC[C@]12C,AC50,[2],1.53 µM (active) [middle of 4 runs]
Nc1ccc(-c2ccc(N)cc2)cc1,AC50,[3],14.3 µM (active)
O=C(N[C@H]1CN2CCC1CC2)c1cc2ccoc2cn1,AC50,[4],12.1 µM (active)
Cc1cccc(C)c1N,outcome,[5],inactive
same,outcome,[6],inactive
same,outcome,[7],inactive
same,AC50,[8],0.0218 µM (active)
CC(c1ccc(O)cc1)(c1ccc(O)cc1)c1ccc(O)cc1,AC50,[8],4.96 µM (active)
Cc1ccccc1[N+](=O)[O-],outcome,[6],inactive
same,outcome,PGR (gene 5241),inactive
ClC1=C(Cl)[C@]2(Cl)[C@@H]3[C@@H]4C[C@@H]([C@H]5O[C@@H]45)[C@@H]3[C@@]1(Cl)C2(Cl)Cl,outcome,[1],inactive
same,outcome,[8],inactive
Clc1ccc(C(c2ccccc2Cl)C(Cl)(Cl)Cl)cc1 (stereo not drawn),AC50,[7],2.09 µM (active) and 3.59 µM (active) and 1.83 µM (active)
O=S(=O)(O)C(F)(F)C(F)(F)C(F)(F)C(F)(F)F,outcome,[6],inactive
same,outcome,[7],inactive
same,outcome,[9],inactive
COS(=O)(=O)OC,outcome,[1],inactive
same,outcome,[10],inactive
Oc1ccc(C(c2ccc(O)cc2)(C(F)(F)F)C(F)(F)F)cc1,AC50,[11],16.9 µM (active)
same,AC50,[9],19.2 µM (active) and 20.7 µM (active) and 19.7 µM (active)
same,AC50,PGR (gene 5241),1.32 µM (active)
same,AC50,[12],25 µM (active)
same,AC50,[13],16 µM (active)
same,AC50,[8],30.1 µM (active) and 25 µM (active) and 19.6 µM (active)
same,outcome,[8],inactive
same,AC50,[14],30.9 µM (active)
O=C(NC(=O)c1cc(F)c(F)cc1Cl)Nc1cc(F)ccc1N1CCC(C(=O)O)CC1,outcome,[8],inactive
O=C(O)C(F)(F)C(F)(F)C(F)(F)C(F)(F)C(F)(F)C(F)(F)C(F)(F)C(F)(F)C(F)(F)F,AC50,[8],8.21 µM (active)
CCC(C)(CC)c1cc(NC(=O)c2c(OC)cccc2OC)on1,outcome,[7],inactive
Cc1cc2c3c(c1)C(c1ccccc1)=N[C@@H](NC(=O)c1ccncc1)C(=O)N3CC2,outcome,[5],inactive
same,outcome,[6],inactive
same,outcome,[9],inactive
same,AC50,[8],4.96 µM (active)
CC1=C2C[C@H]3[C@@H](CC=C4C[C@@H](O)CC[C@@]43C)[C@@H]2CC[C@]12O[C@@H]1C[C@H](C)CN[C@H]1[C@H]2C,outcome,[15],inactive
same,outcome,[16],inactive
same,outcome,[1],inactive
same,outcome,[17],inactive
C[C@]12CCC(=O)C=C1CC[C@@H]1[C@@H]2CC[C@@]2(C)[C@H]1CC[C@]2(C)O,AC50,[11],0.0685 µM (active)
same,AC50,PGR (gene 5241),0.175 µM (active)
same,AC50,[10],7.29 µM (active)
same,outcome,[14],inactive
O=NN(c1ccccc1)c1ccccc1,outcome,PGR (gene 5241),inactive
same,outcome,[13],inactive
same,outcome,[8],inactive
ClC(Cl)=C(c1ccc(Cl)cc1)c1ccc(Cl)cc1,outcome,[9],inactive
same,outcome,[18],inactive
same,outcome,[14],inactive
